# Shown are actives, neighbours in structure and some others; about 2.3% of the full set was active somewhere.
# CHO-K1 Ca PAM = nonselective calcium activators in parental CHO-K1 cells, primary screen, counter-screen for M1 PAM project, cell-based, Fluo-8 calcium fluorescence, full deck, 1536-well. activation, % at 3 µM. ATP EC20; 0% at ATP EC20, 100% at ATP max. actives 0.02% (n = 360,000);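 active means activation above the run cutoff, the mean activation of all test compounds plus 3 SD, cut at about 40% in these data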;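 further: peak over basal fluorescence ratio in a 140 s read after ATP addition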
# CHO-K1 Ca antag = counter-screen for M1 antagonists: effect in parental CHO-K1 cells | ATP-induced calcium, Fluo-8 fluorescence | inhibition, % at 3 µM | actives 0.6% (n = 360,000);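 active means inhibition above a per-plate cutoff, the plate's mean sample inhibition plus 3 SD, cut at about 24% in these data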;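 further: 0% = DMSO plus EC80 ATP and 100% = DMSO alone without ATP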
# M1 antag = human M1 muscarinic receptor antagonists, primary screen, CHO-K1 cells, Fluo-8 calcium fluorescence, 1536-well; CHO-K1 hM1, ACh EC80 antagonist; inhibition, % at 3 µM; actives 1.3% (n = 360,000); AID 588852, 2011;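 active means percent inhibition above its own plate's cutoff, namely the mean of that plate's compound wells plus 3 SD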;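 further: peak over basal fluorescence ratio during 140 s after agonist addition; 0% = ACh EC80 plus DMSO and 100% = DMSO alone without agonist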
# Target sequence (P11229 whole entry, looked up): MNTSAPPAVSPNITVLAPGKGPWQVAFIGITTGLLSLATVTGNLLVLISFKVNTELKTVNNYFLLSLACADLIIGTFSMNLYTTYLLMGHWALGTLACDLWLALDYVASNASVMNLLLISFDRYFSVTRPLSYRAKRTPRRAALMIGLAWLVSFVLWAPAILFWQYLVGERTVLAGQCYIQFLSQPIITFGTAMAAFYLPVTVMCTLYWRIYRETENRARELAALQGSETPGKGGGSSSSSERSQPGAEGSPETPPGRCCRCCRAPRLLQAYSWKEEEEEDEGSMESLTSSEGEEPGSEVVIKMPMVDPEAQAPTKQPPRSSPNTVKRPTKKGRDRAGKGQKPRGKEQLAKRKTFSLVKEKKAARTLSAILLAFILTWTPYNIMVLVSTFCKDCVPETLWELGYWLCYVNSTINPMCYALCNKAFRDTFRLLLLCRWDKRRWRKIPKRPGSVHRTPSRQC
# M1 PAM = human M1 muscarinic receptor positive allosteric modulators, primary screen, CHO-K1 cells, Fluo-8 calcium fluorescence, 1536-well | CHO-K1 hM1, ACh EC20; 0% = ACh EC20, 100% = maximal ACh | activation, % at 3 µM | actives 0.088% (n = 360,000) | AID 588819, 2011; in the data active means activation above about 19%, passing the limit was not always enough
# M1 ag = human M1 muscarinic receptor agonists, primary screen, Fluo-8 calcium fluorescence, CHO-K1 cells, HTS; Muscarinic acetylcholine receptor M1 (Homo sapiens), P11229; CHO-K1 hM1, agonist mode; 0% DMSO, 100% acetylcholine EC100; activation, % at 3 µM; actives 0.33% (n = 360,000); AID 588814, 2011;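 active means activation above the run's mean compound activation plus 3 SD, cut at about 16% in these data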;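 further: peak over basal fluorescence ratio within a 140 s kinetic read after compound addition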
# CHO-K1 Ca ag = counter-screen for M1 agonists: effect in parental CHO-K1 cells; Fluo-8 calcium fluorescence; scaled to maximal ATP response, vehicle zero; activation, % at 3 µM; actives 0.48% (n = 360,000); in the data active means activation above about 15%;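 further: untransfected CHO-K1 host cells lacking M1 receptor as counterscreen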
# * marks the source's active call; other numbers are inactive results; . = no result given.
SMILES,CHO-K1 Ca PAM,CHO-K1 Ca antag,M1 antag,M1 PAM,M1 ag,CHO-K1 Ca ag
Cc1ccc(S(=O)(=O)NNC(=O)c2c(O)c3ccccc3[nH]c2=O)cc1,18.5,-2.3,2.2,-0.2,-1.7,15.9*
Cc1cc(Nc2ccccc2)nc(NCc2ccccc2)n1,2.1,27.1*,13.4,-13.1,-1.7,9.9
O=C(CSc1ccc(S(=O)(=O)N2CCOCC2)cn1)Nc1ccc(F)c(F)c1,-19.4,9.7,38.8*,-14.5,0.0,10.1
C[C@H](CO)N1C[C@H](C)[C@@H](CN(C)Cc2ccncc2)Oc2c(NC(=O)C3CC3)cccc2C1=O,18.0,-15.0,2.9,8.2,-3.7,0.2
CCN(CC)CCCNC(=S)N1CCC(c2nc3ccccc3[nH]2)CC1,13.0,-6.8,-6.4,-1.9,-8.6,0.7
Cc1ccc(S(=O)(=O)N2CCN(c3cc4c(cc3[N+](=O)[O-])n(C)c(=O)n4C)CC2)cc1,5.4,-2.2,52.1*,-22.5,0.2,7.9
CC(OCCN1CCCC1)(c1ccc(F)cc1)c1ccc(F)cc1,13.2,-6.2,92.3*,-19.9,-8.2,2.4
CCN(CC)CCCNc1nc(N)c([N+](=O)[O-])c(N2CCCCCC2)n1,-15.8,1.0,64.8*,-35.1,-11.3,0.7
COc1ccccc1CN(C)C(=O)c1cc(-c2cccs2)nc2ccccc12,-0.3,-3.6,27.5*,-12.2,-3.9,6.9
CCC1=C(OC(=O)N(CC)CC)N2C(=O)OC(=NCCc3c[nH]c4ccccc34)[C@]2(Cc2ccccc2)[C@H]2C1=CC[C@H]1C(=O)N(C)C(=O)[C@H]12,-8.1,-5.9,8.5,-3.0,-5.6,-0.4
Cc1ccc(S(=O)(=O)N2CC3(O)CN(C(=O)OC(C)C)N(C(=O)OC(C)C)CC3(OC(=O)NCc3ccco3)C2)cc1 (stereo unspecified),5.0,-4.5,2.6,-1.3,-2.4,3.7
COc1cc(NC(=O)C2(C)CCCN2C)cc(OC)c1OC (stereo unspecified),-14.3,28.0*,-13.9,8.0,-1.0,-0.4
FC(F)(F)Oc1ccc(Nc2nc(N3CCOCC3)nc(N3CCOCC3)n2)cc1,-10.3,7.1,-1.3,2.9,-3.6,-0.1
CC(C)C[C@@H]1CN(CCCC[C@H]2CNC(=O)C(=O)N2CCC2CCCCC2)C(=O)C(=O)N1Cc1ccccc1,6.1,-22.4,.,.,.,0.6
COc1cc(-c2nc(-c3ccc4c(c3)-c3ccccc3S4(=O)=O)c(-c3ccccc3)[nH]2)cc(OC)c1OC,-0.6,15.5,21.9,-5.3,-2.3,2.4
CC1=C(C(=O)N2CCCCCC2)CC(CC(=O)NC2CC2)C(=O)N1Cc1ccccc1 (stereo unspecified),19.7,10.1,11.7,2.5,-3.7,0.2
COc1ccc(Cl)cc1N(CC(=O)NCC(C)C)S(=O)(=O)c1ccc(C)c([N+](=O)[O-])c1,-11.4,19.3,4.8,-5.8,-4.2,-0.3
CCOC(=O)c1c(C)[nH]c(C(=O)COC(=O)c2ccccc2NC(=O)c2ccco2)c1C,-9.7,32.2*,11.6,-1.6,-3.4,0.0
CC(=O)N1CCN(C(=O)/C(C#N)=C/c2ccc3c(c2)OCO3)CC1,9.4,-12.3,-29.0,33.7*,3.7,0.4
O=C(c1ccc(S(=O)(=O)Nc2ccc(F)cc2)cc1)N1CCN(C(=O)c2ccco2)CC1,6.4,8.4,2.9,-3.7,2.4,1.9
Nc1ncnc2c1ncn2[C@@H]1O[C@H](COP(=O)(O)OP(=O)(O)OP(=O)(O)O)[C@@H](O)[C@H]1O,4.6,-0.7,-27.4,4.4,52.9*,36.7*
O=C(C[n+]1ccccc1)N/N=C/c1c(F)cccc1Cl,9.4,-0.9,-14.1,9.2,-10.0,1.0
O=c1/c(=C/c2cccc3ccccc23)sc2ncnn12,-8.2,27.5*,16.9,1.2,-1.8,-0.1
O=[N+]([O-])c1c(NCCCO)cc(Sc2nc3ccccc3s2)c2nonc12,8.5,18.7,33.1*,-13.0,-6.0,5.5
CC(C)Cn1c(SCC(=O)N2CCN(S(=O)(=O)c3ccccc3)CC2)nc2ccccc21,17.3,-0.7,29.6*,-21.2,-6.4,2.9
SMILES,CHO-K1 Ca PAM,CHO-K1 Ca antag,M1 antag,M1 PAM,M1 ag,CHO-K1 Ca ag
COc1ccccc1/C=C/CN1CCC(n2nccc2NC(=O)CCc2ccccc2)CC1,-16.1,24.2*,31.2,-7.0,0.7,15.2*
O=C(Nc1ccc(Cl)cc1)Nc1ccc2c(c1)OCO2,-10.9,7.9,36.2*,-13.8,2.5,13.1
N#C/C(=C\c1c[nH]c2ccccc12)C(N)=O,-9.7,-2.0,-3.8,5.3,2.0,0.8
COc1ccc(-n2c(-c3cccc(OC)c3)nc(=S)c3c2CCCC3)cc1,9.2,-10.9,60.4*,-34.9,-14.8,1.2
Cc1c(OCC(=O)N2CCC(C(=O)O)CC2)ccc2c3c(c(=O)oc12)CCCC3,-11.4,2.2,-3.5,1.0,0.2,0.3
Cc1ccc(NC(=O)c2cc([N+](=O)[O-])ccc2N2CCOCC2)cc1S(=O)(=O)N(C)C,12.6,-13.2,52.4*,-23.0,-5.0,2.8
Cc1cccc(C)c1NC(=O)C1CCCN(CCCc2ccccc2)C1 (stereo unspecified),16.1,-4.0,96.6*,-24.0,-7.1,1.6
O=c1c2ccccc2sn1-c1ccccc1,-17.6,23.6,5.8,8.2,6.7,0.0
CCC(C)NC(=O)c1ccc(CN2CCc3ccccc3C2)cc1 (stereo unspecified),7.1,-6.0,65.5*,-25.9,-8.8,0.9
CCCCNc1nccnc1-c1cccc(C=O)c1,-13.1,-1.8,6.5,-4.4,-4.4,-0.1
COc1cccc2sc3ccc(C#CC4(O)CCCCC4)cc3c(=O)c12,7.3,-15.6,41.3*,-12.6,-7.1,4.8
COc1ccc(Cc2c(C(C)(C)C)nc3cc(C)c(Br)c(C)n23)c(C)c1,21.2,-11.7,.,.,.,0.2
Cc1sc(NC(=O)CSC2=NCCS2)nc1-c1ccccc1,6.3,0.9,-23.6,-1.8,-4.3,0.5
O=C(CO/N=C/c1ccccc1OC(F)F)NCc1ccco1,10.4,-15.0,-53.3,25.6*,-0.8,0.7
CCOc1ccc(S(=O)(=O)N(C)c2ccc(OCC(=O)NCCc3ccc(OC)cc3)cc2)cc1,-16.9,7.8,-12.8,4.7,-3.0,-0.1
